# Test results as given in ChEMBL document CHEMBL2218924, “A broad activity screen in support of a chemogenomic map for kinase signalling research and drug discovery” (Biochem J, 2013).
# Assays:
# [1] = target: T1, Ephrin type-A receptor 3 (Homo sapiens) (UniProt P29320); conditions: at 10 µM
# T1 sequence (whole entry): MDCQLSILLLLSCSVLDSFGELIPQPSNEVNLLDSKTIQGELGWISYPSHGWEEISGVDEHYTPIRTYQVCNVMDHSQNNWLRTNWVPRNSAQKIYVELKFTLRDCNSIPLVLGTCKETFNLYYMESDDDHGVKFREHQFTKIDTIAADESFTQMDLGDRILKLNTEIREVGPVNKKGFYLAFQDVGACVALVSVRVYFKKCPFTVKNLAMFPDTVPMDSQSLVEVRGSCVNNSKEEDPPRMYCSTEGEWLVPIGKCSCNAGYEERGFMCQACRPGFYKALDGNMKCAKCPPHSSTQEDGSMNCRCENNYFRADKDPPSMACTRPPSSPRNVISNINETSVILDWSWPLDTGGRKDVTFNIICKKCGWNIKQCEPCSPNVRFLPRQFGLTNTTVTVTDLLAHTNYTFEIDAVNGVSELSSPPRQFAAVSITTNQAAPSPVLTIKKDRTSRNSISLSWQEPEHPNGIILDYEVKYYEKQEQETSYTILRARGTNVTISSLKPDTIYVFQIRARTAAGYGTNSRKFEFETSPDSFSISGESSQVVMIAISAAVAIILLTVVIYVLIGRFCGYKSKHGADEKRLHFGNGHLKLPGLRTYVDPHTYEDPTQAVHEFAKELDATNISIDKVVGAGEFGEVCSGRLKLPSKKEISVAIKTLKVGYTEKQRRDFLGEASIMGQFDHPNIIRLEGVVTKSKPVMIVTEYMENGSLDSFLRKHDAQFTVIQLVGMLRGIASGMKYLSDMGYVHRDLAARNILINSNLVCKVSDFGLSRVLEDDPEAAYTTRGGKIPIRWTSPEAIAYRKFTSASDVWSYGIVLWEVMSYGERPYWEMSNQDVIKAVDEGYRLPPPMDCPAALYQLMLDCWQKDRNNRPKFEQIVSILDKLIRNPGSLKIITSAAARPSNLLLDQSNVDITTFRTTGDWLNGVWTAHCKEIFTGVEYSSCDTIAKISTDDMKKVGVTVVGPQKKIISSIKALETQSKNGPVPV
# [2] = target: Ephrin type-A receptor 5 (Homo sapiens) (UniProt P54756); conditions: at 10 µM
# Chain of Ephrin type-A receptor 5 (Homo sapiens) (P54756 whole entry): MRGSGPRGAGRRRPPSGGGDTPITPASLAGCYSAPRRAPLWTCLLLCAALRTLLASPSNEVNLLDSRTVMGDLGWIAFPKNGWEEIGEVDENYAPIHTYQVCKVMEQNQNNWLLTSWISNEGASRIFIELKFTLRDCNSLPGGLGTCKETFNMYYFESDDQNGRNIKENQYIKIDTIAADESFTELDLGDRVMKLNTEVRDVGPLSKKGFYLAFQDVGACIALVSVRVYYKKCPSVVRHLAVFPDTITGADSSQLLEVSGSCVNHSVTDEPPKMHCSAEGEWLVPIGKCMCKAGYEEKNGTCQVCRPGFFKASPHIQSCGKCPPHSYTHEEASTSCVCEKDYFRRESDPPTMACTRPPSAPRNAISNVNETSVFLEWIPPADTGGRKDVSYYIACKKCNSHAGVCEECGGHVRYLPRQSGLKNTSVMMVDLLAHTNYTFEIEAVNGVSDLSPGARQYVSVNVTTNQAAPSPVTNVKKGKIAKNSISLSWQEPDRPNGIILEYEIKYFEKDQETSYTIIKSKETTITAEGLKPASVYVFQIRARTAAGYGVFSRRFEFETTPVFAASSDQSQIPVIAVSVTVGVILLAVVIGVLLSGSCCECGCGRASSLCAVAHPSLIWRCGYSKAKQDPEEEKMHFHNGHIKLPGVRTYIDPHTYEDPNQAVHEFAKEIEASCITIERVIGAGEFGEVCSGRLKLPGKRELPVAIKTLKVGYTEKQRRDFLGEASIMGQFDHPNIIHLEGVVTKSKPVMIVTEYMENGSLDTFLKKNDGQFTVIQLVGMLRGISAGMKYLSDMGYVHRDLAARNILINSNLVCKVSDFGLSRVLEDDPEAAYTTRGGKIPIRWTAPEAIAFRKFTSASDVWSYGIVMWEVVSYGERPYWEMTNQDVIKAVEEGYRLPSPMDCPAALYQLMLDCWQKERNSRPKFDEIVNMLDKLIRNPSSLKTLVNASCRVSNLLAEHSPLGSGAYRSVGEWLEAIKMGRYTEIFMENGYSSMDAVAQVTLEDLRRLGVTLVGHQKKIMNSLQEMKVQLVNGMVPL
# [3] = target: Ephrin type-A receptor 7 (Homo sapiens) (UniProt Q15375); conditions: at 1 µM
# Chain of Ephrin type-A receptor 7 (Homo sapiens) (Q15375 28-998 limits assumed): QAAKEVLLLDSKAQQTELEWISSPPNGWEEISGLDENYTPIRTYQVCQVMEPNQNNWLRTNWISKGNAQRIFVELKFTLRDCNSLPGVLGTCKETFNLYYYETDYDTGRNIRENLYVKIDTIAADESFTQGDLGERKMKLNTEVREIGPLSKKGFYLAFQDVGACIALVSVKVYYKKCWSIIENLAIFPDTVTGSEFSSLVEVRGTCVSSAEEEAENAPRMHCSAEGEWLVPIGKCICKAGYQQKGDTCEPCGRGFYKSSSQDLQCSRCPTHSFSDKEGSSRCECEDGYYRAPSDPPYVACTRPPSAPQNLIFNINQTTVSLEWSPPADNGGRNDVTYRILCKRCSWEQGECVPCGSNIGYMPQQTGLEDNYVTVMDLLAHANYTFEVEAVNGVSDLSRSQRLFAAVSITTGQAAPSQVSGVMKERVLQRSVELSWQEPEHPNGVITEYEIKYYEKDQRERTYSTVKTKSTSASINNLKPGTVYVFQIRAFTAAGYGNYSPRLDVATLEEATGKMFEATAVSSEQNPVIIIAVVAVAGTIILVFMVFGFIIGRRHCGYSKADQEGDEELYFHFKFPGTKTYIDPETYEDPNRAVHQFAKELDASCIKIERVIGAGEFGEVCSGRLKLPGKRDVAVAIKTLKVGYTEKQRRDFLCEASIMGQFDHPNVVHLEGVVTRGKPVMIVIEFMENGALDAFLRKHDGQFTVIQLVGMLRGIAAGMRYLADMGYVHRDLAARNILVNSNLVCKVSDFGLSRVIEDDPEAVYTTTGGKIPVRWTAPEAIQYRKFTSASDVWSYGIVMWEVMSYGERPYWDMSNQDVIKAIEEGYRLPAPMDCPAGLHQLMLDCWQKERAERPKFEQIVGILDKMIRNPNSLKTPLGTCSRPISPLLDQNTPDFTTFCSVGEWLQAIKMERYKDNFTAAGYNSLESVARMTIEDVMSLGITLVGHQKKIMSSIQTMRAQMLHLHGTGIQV
# [4] = target: Ephrin type-A receptor 7 (Homo sapiens) (UniProt Q15375); conditions: at 10 µM
# [5] = target: T2, Ephrin type-A receptor 8 (Homo sapiens) (UniProt P29322); conditions: at 1 µM
# T2 sequence (whole entry): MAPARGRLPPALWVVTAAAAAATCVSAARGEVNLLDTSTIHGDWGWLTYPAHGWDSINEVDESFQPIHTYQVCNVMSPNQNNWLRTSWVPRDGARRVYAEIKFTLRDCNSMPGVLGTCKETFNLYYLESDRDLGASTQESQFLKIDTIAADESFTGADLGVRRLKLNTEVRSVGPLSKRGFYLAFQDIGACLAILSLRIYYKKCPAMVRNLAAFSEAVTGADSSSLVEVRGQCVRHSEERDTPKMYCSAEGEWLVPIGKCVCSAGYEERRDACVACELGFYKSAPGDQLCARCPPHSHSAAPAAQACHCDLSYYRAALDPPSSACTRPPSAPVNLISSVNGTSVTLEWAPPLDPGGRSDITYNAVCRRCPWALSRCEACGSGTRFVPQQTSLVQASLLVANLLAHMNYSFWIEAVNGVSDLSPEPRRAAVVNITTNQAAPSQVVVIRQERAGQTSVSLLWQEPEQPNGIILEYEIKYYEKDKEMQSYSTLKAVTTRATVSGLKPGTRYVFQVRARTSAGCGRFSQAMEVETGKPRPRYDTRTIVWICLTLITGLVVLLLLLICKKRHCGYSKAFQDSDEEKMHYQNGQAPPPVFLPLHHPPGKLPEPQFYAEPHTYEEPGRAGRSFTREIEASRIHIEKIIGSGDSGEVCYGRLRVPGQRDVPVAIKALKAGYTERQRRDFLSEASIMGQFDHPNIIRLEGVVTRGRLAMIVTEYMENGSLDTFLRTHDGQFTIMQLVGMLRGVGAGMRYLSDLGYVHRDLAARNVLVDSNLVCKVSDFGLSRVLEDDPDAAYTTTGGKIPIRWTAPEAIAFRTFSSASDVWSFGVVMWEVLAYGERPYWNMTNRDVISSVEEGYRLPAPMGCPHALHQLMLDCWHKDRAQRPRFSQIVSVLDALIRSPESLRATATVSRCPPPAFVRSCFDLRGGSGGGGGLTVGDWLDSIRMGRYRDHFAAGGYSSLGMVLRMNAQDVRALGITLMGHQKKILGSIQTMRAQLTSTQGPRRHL
# [6] = target: T2, Ephrin type-A receptor 8 (Homo sapiens); conditions: at 10 µM
# [7] = target: T3, Ephrin type-B receptor 2 (Homo sapiens) (UniProt P29323); conditions: at 10 µM
# T3 sequence (whole entry): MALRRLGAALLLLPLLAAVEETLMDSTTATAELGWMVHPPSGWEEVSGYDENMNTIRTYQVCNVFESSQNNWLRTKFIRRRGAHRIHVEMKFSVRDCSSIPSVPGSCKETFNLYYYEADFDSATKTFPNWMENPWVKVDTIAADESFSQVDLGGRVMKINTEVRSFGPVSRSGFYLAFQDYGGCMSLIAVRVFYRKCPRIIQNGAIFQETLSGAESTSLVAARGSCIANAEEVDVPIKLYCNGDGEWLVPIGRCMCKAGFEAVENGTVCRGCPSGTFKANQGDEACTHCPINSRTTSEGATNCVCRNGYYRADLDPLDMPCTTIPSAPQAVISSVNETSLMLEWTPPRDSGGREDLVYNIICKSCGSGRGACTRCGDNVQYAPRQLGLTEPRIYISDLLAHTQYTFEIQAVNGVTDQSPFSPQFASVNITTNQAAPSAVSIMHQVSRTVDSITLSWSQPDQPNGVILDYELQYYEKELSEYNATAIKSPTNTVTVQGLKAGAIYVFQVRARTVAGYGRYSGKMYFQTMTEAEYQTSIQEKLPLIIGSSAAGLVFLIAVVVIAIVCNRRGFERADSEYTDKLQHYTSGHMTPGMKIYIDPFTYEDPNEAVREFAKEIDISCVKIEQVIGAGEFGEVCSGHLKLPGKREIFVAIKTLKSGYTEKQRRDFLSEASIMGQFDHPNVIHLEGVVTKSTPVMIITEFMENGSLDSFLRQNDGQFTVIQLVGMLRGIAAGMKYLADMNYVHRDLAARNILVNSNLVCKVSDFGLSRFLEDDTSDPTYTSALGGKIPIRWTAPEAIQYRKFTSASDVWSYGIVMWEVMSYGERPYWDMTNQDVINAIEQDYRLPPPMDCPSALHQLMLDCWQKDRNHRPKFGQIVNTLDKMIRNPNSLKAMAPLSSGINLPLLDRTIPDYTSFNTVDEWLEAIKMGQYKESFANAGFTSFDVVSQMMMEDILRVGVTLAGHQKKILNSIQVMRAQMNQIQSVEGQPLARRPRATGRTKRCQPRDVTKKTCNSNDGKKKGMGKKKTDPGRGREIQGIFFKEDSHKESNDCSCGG
# [8] = target: Ephrin type-A receptor 4 (Homo sapiens) (UniProt P54764); conditions: at 10 µM
# [9] = target: Ephrin type-A receptor 5 (Homo sapiens) (UniProt P54756); conditions: at 1 µM
# [10] = target: T3, Ephrin type-B receptor 2 (Homo sapiens); conditions: at 1 µM
# [11] = target: T4, Ephrin type-B receptor 3 (Homo sapiens) (UniProt P54753); conditions: at 1 µM
# T4 sequence (whole entry): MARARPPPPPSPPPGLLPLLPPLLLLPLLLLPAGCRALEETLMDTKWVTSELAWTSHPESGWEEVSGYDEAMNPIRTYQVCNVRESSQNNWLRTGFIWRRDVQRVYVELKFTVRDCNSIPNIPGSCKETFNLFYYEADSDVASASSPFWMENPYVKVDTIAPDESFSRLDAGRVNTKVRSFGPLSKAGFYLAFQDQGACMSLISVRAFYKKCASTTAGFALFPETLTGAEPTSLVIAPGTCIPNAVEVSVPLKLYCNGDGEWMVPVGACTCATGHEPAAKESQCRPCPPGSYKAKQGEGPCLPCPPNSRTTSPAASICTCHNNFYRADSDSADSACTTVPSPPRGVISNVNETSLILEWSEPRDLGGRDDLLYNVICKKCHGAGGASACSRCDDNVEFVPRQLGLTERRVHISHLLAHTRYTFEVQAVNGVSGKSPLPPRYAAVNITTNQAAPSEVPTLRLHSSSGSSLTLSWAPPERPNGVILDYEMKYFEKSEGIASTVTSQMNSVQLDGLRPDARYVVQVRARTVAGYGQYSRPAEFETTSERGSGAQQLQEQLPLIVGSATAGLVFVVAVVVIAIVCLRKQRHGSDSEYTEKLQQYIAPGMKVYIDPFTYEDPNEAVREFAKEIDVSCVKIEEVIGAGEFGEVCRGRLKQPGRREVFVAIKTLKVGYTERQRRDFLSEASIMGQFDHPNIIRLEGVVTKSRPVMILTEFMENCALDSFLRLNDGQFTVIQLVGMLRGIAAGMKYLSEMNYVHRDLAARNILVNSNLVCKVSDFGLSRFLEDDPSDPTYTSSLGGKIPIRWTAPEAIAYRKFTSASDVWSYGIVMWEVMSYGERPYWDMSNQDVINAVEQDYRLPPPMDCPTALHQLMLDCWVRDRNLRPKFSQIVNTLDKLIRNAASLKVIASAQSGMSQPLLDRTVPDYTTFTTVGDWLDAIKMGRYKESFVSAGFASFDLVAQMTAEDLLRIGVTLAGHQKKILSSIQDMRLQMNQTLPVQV
# [12] = target: T4, Ephrin type-B receptor 3 (Homo sapiens); conditions: at 10 µM
# [13] = target: T5, Ephrin type-B receptor 4 (Homo sapiens) (UniProt P54760); conditions: at 1 µM
# T5 sequence (whole entry): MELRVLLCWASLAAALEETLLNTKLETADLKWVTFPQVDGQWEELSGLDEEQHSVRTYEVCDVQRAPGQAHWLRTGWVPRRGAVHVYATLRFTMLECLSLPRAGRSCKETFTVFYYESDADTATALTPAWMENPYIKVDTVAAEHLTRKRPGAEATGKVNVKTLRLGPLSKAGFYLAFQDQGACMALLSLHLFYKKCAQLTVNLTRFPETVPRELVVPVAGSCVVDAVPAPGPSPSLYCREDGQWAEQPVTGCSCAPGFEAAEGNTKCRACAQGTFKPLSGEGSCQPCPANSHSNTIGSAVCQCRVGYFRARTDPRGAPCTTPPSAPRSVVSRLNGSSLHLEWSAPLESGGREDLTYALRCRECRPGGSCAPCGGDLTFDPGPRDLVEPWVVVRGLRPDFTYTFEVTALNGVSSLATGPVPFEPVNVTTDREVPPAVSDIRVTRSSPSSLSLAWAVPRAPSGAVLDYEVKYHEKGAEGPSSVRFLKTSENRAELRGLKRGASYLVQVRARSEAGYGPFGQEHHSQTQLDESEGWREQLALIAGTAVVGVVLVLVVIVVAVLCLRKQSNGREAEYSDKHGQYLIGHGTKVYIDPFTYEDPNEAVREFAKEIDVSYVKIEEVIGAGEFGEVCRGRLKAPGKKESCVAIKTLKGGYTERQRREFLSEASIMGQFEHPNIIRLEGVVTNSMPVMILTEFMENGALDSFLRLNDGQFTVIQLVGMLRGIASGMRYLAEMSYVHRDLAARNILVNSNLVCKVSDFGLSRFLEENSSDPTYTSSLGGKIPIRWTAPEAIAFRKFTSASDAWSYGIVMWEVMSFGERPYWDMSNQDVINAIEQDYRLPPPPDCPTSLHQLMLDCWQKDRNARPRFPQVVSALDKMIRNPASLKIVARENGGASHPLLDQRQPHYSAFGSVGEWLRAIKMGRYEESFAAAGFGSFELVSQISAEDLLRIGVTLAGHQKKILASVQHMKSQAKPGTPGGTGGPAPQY
# [14] = target: T5, Ephrin type-B receptor 4 (Homo sapiens); conditions: at 10 µM
# [15] = target: Receptor tyrosine-protein kinase erbB-4 (Homo sapiens) (UniProt Q15303); conditions: at 10 µM
# Chain of Receptor tyrosine-protein kinase erbB-4 (Homo sapiens) (Q15303 whole entry): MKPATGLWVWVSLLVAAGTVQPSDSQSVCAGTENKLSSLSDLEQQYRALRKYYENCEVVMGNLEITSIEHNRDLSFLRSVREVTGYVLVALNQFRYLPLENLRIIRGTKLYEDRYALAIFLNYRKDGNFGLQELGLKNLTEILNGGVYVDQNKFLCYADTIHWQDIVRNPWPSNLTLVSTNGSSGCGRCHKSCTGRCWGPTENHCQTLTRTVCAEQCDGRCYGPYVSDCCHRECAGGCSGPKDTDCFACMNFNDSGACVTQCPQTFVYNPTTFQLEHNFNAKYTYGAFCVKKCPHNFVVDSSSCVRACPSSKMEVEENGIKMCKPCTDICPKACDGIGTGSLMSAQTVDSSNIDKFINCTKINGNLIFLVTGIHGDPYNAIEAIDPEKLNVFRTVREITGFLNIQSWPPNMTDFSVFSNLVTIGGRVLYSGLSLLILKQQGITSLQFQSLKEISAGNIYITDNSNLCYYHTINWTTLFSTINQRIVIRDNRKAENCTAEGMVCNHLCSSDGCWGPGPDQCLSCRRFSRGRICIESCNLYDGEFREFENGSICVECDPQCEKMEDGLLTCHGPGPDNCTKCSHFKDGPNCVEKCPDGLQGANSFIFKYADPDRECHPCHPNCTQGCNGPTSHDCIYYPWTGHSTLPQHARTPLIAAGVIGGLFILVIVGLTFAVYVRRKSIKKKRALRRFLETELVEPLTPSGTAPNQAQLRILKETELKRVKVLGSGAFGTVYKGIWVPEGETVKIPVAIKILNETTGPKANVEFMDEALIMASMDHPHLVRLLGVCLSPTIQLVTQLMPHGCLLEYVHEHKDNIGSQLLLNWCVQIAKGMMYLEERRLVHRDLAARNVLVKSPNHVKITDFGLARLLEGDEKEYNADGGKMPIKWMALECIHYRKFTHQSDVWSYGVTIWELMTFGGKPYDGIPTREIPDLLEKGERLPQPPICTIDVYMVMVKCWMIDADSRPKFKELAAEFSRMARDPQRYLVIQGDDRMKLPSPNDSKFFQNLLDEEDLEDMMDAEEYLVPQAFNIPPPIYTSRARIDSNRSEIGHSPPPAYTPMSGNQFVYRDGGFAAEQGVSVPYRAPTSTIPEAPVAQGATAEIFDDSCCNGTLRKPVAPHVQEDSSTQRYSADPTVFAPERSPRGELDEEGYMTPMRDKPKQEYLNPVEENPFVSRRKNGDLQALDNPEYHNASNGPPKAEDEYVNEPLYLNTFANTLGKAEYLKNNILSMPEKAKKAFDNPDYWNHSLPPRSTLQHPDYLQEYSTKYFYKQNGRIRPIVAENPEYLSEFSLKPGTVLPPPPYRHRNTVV
# [16] = target: Focal adhesion kinase 1 (Homo sapiens) (UniProt Q05397); conditions: at 1 µM
# Chain of Focal adhesion kinase 1 (Homo sapiens) (Q05397 2-1052 limits assumed): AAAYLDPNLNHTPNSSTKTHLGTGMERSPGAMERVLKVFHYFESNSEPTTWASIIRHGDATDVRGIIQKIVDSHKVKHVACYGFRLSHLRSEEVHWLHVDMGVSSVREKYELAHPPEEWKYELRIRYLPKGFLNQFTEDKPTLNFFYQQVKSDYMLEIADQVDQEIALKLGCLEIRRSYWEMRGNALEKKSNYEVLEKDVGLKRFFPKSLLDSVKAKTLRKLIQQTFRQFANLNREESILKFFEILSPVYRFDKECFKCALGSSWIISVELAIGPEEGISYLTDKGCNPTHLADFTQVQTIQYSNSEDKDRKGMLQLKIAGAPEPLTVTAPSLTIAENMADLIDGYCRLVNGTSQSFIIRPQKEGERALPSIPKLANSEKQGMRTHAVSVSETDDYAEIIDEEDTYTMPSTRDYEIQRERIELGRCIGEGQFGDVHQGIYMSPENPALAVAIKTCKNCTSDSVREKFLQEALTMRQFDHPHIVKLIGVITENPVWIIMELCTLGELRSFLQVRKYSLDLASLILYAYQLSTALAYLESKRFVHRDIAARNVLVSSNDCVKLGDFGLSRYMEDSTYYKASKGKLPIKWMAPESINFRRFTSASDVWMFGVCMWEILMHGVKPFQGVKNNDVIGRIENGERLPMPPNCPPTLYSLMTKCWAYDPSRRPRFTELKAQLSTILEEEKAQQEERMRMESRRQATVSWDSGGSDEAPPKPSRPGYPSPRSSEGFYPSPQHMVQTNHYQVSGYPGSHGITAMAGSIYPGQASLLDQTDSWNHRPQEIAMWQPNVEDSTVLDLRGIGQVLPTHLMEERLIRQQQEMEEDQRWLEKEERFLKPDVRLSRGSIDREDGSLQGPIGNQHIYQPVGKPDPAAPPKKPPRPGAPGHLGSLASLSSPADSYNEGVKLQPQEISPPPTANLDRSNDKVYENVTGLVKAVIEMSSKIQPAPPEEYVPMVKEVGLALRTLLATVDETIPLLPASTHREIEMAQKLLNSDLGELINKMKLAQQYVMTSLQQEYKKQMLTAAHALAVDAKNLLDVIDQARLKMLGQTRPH
Compound,residual activity [1] [%],residual activity [2] [%],residual activity [3] [%],residual activity [4] [%],residual activity [5] [%],residual activity [6] [%],residual activity [7] [%],residual activity [8] [%],residual activity [9] [%],residual activity [10] [%],residual activity [11],residual activity [12] [%],residual activity [13] [%],residual activity [14] [%],residual activity [15] [%],residual activity [16] [%]
Fc1ccc(-c2nc3n(c2-c2ccncc2)CCS3)cc1,90,89,99,84,97,70,91,–,–,–,–,–,–,–,–,–
CC(C)[C@H](CO)Nc1nc(Nc2cc(N)cc(Cl)c2)c2ncn(C(C)C)c2n1,52,23,–,–,93,59,7,63,86,92,92% (inactive),116,57,6,84,42
